Bioassay records deposited in PubChem by several laboratories.
Calb FLC – C. albicans growth modulation with fluconazole; 0.57% of 300,000 active; C. albicans CaCi-2 (fluconazole-resistant clinical isolate) + fluconazole, Alamar Blue growth, 48 h; growth inhibition, % (concentration not given with the values);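 active means growth inhibition above about 58% in most replicates, limit read from the data, passing the limit was not always enough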;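 further: all wells also contain fluconazole at 8 µg/ml as a sub-toxic cotreatment; 0% = median of DMSO wells and 100% = median of geldanamycin control wells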
MPTP block – inhibitors of mitochondrial permeability transition pore; AID 602449; inhibition, % at 10 µM; isolated mouse mitochondria, Ca2+ swelling absorbance, 30 min; 1.4% of 360,000 active;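 active means inhibition of 50% or more, scaled per plate between neutral and stimulator controls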;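 further: 0% = DMSO wells given calcium and 100% = 1 mM EGTA wells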
SKKanGAS inh – SKKanGAS growth inhibition. 1.3% of 300,000 active. inhibition, % at 7.5 µM. S. pyogenes SKKanGAS, kanamycin growth, BacTiter-Glo, 6 h;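 active means mean replicate score, as percent of positive control median, at least 50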;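 further: strain carries kanamycin resistance gene driven by streptokinase promoter and grows in 40 µg/ml kanamycin; loss of luminescence reflects streptokinase promoter inhibition or plain growth inhibition; 0% = median of DMSO wells and 100% = positive control at its reference dose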
Beta cell apopt – blocks beta cell apoptosis. protection from apoptosis, % (concentration not given with the values). INS-1E cytokine-induced death, ATP luminescence, 48 h; percent of positive-control rescue, neutral wells zero. AID 435005. 0.8% of 300,000 active;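 active means Every replicate reaches about 75%, or at least half do and their mean reaches it too, limit read from the data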;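 further: 0% = cytokine-treated negative control wells and 100% = positive control rescue; higher means more ATP so stronger rescue from cytokine killing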
CSC inhib – blocks cancer stem cells; cancer stem cell-like cells viability, luminescence; inhibition, % at 7.5 µM; 1.1% of 300,000 active; in the data active means inhibition above about 75%; tested in HMLE shEcad cells
Mdm2-MdmX inh – disrupts the human Mdm2-MdmX interaction. SaOS-2 split-luciferase Mdm2/MdmX complementation, luminescence. inhibition, % at 8 µM. 3% of 330,000 active. AID 485346;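 active means inhibition of at least 50% at 8 µM in the primary screen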
Target sequence (O15151 whole entry, looked up): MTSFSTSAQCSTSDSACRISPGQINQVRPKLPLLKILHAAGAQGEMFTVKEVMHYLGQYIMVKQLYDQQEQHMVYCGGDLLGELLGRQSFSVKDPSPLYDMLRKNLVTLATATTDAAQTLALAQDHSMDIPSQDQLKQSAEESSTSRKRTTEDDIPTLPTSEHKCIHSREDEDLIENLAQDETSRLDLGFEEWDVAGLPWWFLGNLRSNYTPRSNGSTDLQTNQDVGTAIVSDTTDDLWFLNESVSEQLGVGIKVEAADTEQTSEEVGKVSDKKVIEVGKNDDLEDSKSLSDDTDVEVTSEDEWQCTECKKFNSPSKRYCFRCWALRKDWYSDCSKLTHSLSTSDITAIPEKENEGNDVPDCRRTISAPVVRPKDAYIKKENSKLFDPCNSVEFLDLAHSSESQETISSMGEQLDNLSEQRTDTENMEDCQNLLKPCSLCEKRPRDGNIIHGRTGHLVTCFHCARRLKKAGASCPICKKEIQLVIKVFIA
Target sequence (Q00987 whole entry, looked up): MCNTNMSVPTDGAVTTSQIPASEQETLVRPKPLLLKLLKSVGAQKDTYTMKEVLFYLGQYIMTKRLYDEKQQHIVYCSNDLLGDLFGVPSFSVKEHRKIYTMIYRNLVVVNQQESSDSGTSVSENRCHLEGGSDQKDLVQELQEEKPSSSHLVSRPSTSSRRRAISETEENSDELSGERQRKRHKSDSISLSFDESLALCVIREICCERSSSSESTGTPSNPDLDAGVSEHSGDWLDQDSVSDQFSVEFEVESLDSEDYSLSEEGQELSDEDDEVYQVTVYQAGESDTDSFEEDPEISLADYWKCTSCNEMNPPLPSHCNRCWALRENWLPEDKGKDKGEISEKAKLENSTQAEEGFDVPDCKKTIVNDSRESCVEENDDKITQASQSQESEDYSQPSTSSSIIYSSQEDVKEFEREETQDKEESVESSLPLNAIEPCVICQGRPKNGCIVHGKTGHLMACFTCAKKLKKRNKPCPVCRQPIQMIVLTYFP
* = called active by the depositor; ? = inconclusive; nt = no result shown. An excerpt weighted towards active compounds, which were near 5.4% of everything screened.

SMILES	Calb FLC	MPTP block	SKKanGAS inh	Beta cell apopt	CSC inhib	Mdm2-MdmX inh
CCOC(=O)c1ccc(NC(=O)c2ncn3c2C(=O)NC[C@@H]3C)cc1	nt	0	nt	nt	nt	nt
CC(C)(C)c1ccc(C(=O)NNc2ccc(F)cc2F)cc1	87*	4	-6	1	28	-2
O=c1c(Cl)c(NCc2ccccc2Cl)cnn1C12CC3CC(CC(C3)C1)C2	59	12	5	13	95*	24
O=C(NC1CC1)C1CC(=O)N(c2ccc(F)cc2)C1 (configuration not stated)	3	0	2	0	6	-12
O=C(N/N=C/c1ccccc1Br)c1cccc(S(=O)(=O)N2CCOCC2)c1	nt	-2	nt	-7	nt	15
O=C(c1ccc(Br)cc1)c1cc2ccc(O)cc2oc1=O	10	1	4	-1	7	-4
O=C(NC1CCCN(Cc2ccc(Cl)cc2)C1)c1cnc2ccccn2c1=O (configuration not stated)	-4	0	0	1	11	22
O=C1CS/C(=N\C(=O)N2c3ccccc3Sc3ccccc32)N1	95*	10	7	-10	25	7
Cc1ccoc1C(=O)N1CCCC(CO)(Cc2ccc(F)cc2)C1 (configuration not stated)	?	1	1	-4	-12	28
COc1cnc(-c2ccccn2)nc1Sc1cccc(Cl)c1	91*	0	67*	40	0	39
CN1C(=O)CC(C(=O)O)SC1=Nc1ccc(F)cc1 (configuration not stated)	0	0	1	1	-21	8
Cc1cc2c(cc(C(=O)OCC(=O)NCc3ccco3)n2C)s1	102*	0	11	-17	38	13
Cc1nnsc1C(=O)N/N=C/c1ccccc1	1	4	10	7	-20	7
Cc1ccc(S[C@@H](CCN2CC[C@H](O)CCC2=O)c2ccccc2)cc1	1	-2	0	-8	1	-8
Nc1ccc(S(=O)(=O)NCC(=O)OC2CCOC2=O)cc1[N+](=O)[O-] (configuration not stated)	nt	-1	nt	-5	nt	1
CN(C)S(=O)(=O)Oc1ccsc1C(=O)Nc1ccc(Cl)c(Cl)c1	17	1	7	-5	24	21
O=C(O)c1cccc(-c2ccc(/C=N/Nc3ccc([N+](=O)[O-])cc3)o2)c1	-5	9	8	-1	-2	1
CCn1c(=S)[nH]c2scc(-c3cccs3)c2c1=O	80*	2	29	nt	nt	nt
COc1ccc(NC2=Nc3ccccc3N3C2=Nc2c(c(C)nn2-c2ccc(C)cc2)C3c2cccnc2)cc1 (configuration not stated)	119*	3	nt	9	8	7
O=C(NC(=S)Nc1nc(-c2ccc(Cl)cc2)cs1)c1cccs1	-16	2	-4	3	14	32
O=c1cc(-c2ccc(O)c(-c3c(O)cc(O)c4c(=O)cc(-c5ccc(O)cc5)oc34)c2)oc2cc(O)cc(O)c12	-5	14	62*	-2	16	19
O=c1c2ccc(Cl)cc2nc(-c2ccc([N+](=O)[O-])cc2)n1O	87*	4	1	12	31	6
CC(=O)[C@@]1(O)C(C)CC2C3C=C(C)C4=Cc5c(cnn5-c5ccccc5)C[C@]4(C)C3C(O)C[C@@]21C (some centres not stated)	nt	0	64*	-2	100*	nt
COCC(C)NC(=O)NC1(C(F)(F)F)Oc2ccc(Cl)cc2O1 (configuration not stated)	-26	2	1	1	80*	3
COCCNC(=O)NC12CC3CC(CC(C3)C1)C2	95*	1	-1	3	-7	18
SMILES	Calb FLC	MPTP block	SKKanGAS inh	Beta cell apopt	CSC inhib	Mdm2-MdmX inh
CCOC(=O)N1CCN(S(=O)(=O)c2ccc(C(=O)Nc3nnc(C4CC4)o3)cc2)CC1	-7	0	3	-4	6	9
O=c1cc2oc3cc(O)c(O)cc3c(-c3ccccc3[N+](=O)[O-])c-2cc1O	88*	30	50*	37	95*	49
CC(=O)NC(NC(=S)Nc1ccc(S(N)(=O)=O)cc1)C(Cl)(Cl)Cl (configuration not stated)	1	2	0	-6	-8	-4
Cc1ccc(-c2nnc(Nc3ccccc3)c3ccccc23)cc1S(=O)(=O)NCC1CCCO1 (configuration not stated)	61*	30	18	12	-9	36
CN1CCc2c(sc3nc(SCC(N)=O)n(-c4ccc(Cl)cc4)c(=O)c23)C1	101*	0	4	nt	nt	24
COc1ccc(-n2c(-c3ccc(Cl)cc3)c[n+]3c2CCc2ccccc2-3)cc1	108*	0	-10	110*	-1	18
CCCc1nc2sc3ccccc3c(=O)c2c(=O)n1Cc1ccc(OC)cc1	7	14	41	100*	-5	30
O=C(CSc1nc(N2CCOCC2)nc(N2CCOCC2)n1)Nc1cccc(C(F)(F)F)c1	-5	2	54*	nt	-5	20
N#Cc1ccc(S(=O)(=O)N2CCCN(c3nc4ccc(Cl)cc4s3)CC2)cc1	0	5	-1	4	-8	16
CCCCCCc1nc2ccccc2c(=O)n1NC(=O)c1c(O)c2c(n(CC(C)C)c1=O)CCCC2	7	-1	57*	2	9	46
O=C(NNc1c2ccccc2nc2ccccc12)c1ccc(O)cc1O	-7	-1	51*	17	19	-5
O=C(N/N=C/c1ccccc1)c1ccc(NC(=O)c2ccc(F)cc2)cc1	-9	1	-2	2	3	0
O=C(Nc1nnc(-c2ccccc2)o1)c1cccc(N2C(=O)CCC2=O)c1	100*	0	0	nt	-1	0
O=C(CSCc1ccc(Cl)c(Cl)c1)Nc1c[nH]c(=O)[nH]c1=O	-5	3	2	2	9	35
CCN1CCN(Cc2ccc(NC(=O)c3ccc(C)c(NC(=O)c4csc(-c5ccncc5)n4)c3)cc2C(F)(F)F)CC1	21	-2	9	1	-16	46
Fc1ccccc1CN1CCCC(NC2CCC2)C1 (configuration not stated)	-11	1	-2	nt	-3	12
COc1ccc(-n2c(O)c(C=Nc3ccccc3)c3ccccc3c2=O)cc1	18	0	-2	5	-6	38
O=c1[nH][nH]c2c1[C@H](c1ccc(F)cc1)O[C@H](CCC(F)(F)F)C2	nt	-2	nt	nt	nt	nt
